# From PubChem BioAssay
# The source made the active and inactive calls. Unless noted, the rule behind the calls is not given here.
# Experiments:
# [1] = tested on: Wnt5a (protein binding on small-molecule microarray); assay: small molecules binding Wnt5a protein – biophysical, small-molecule microarray, 635/667 nm fluorescence, primary screen (AID 1142); conditions: 635 nm fluorescence, higher = more signal;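 note: fluorescence read at 667 nm with signal to noise per printed feature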
# [2] = ATP-based viability of Huh7 replicon cells – cell-based, CellTiter-Glo luminescence, basal, 48 h, cytotoxicity control for HCV replication inhibitor project, primary screen (AID 1143); conditions: higher = more signal, called active from +8 up or from −8 down;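 note: Huh7 hepatoma cells carrying a hepatitis C replication reporter with no stimulus; test concentration not given here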
# [3] = Pseudomonas biofilm growth suppression – PAO1 strain, BacTiter-Glo luminescence, LB-PBS, primary screen (AID 1144); conditions: P. aeruginosa PAO1 biofilm, 12 h, higher = more signal
# [4] = basal CRE-LacZ reporter activity in PC12 – cell-based, unstimulated, primary screen (AID 1145); conditions: no forskolin, luminescence, 4.5 h, higher = more signal, called active from +8 up or from −8 down
# [5] = forskolin-driven CRE-LacZ activity in PC12 – cell-based, CRE-LacZ reporter, forskolin-stimulated, primary screen (AID 1146); conditions: luminescence, 4.5 h, higher = more signal, called active from +8 up or from −8 down;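 note: PC12 cells with 6xCRE LacZ reporter stimulated by forskolin 10 µM; beta-galactosidase reporter signal reflecting CREB driven transcription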
# [6] = target: Streptavidin (Streptomyces avidinii) (UniProt P22629); assay: compounds binding control protein streptavidin – biophysical, small-molecule microarray, 635/667 nm fluorescence, artefact control for SMM compound annotation, primary screen (AID 1147); conditions: higher = more signal;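 note: signal reflects streptavidin binding to arrayed compounds as a control protein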
# [7] = probe aInhba binding on compound microarray – biochemical, small-molecule microarray, 635/667 nm fluorescence, primary screen (AID 1148); conditions: higher = more signal;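 note: score merges 667nm spot fluorescence with signal-to-noise for antibody binding to printed compounds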
# Torsin-1A (Homo sapiens) [8] = target: Torsin-1A (Homo sapiens) (UniProt O14656); assay: TOR1A wild-type binding on microarray – cell lysate, small-molecule microarray, lysate, 635/667 nm, primary screen (AID 1149); conditions: COS7 hTOR1A-WT lysate, 635 nm fluorescence, higher = more signal
# Torsin-1A (Homo sapiens) [9] = target: Torsin-1A (Homo sapiens) (UniProt O14656); assay: torsin A mutant lysate binding on microarrays – cell lysate, small-molecule microarray, COS7 lysate, 635/667 nm fluorescence, primary screen (AID 1150); conditions: COS7 hTOR1A mutant lysate, 635 nm fluorescence, higher = more signal;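 note: score pools 667 nm emission and signal to noise measuring lysate protein binding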
# [10] = tested on: Sonic hedgehog protein (Shh); assay: Sonic hedgehog microarray binding compounds – biochemical, small-molecule microarray, 635/667 nm fluorescence, primary screen (AID 1151); conditions: 635 nm fluorescence, higher = more signal;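 note: Shh protein binding to compounds spotted on small-molecule microarray slides; score combines spot fluorescence intensity with signal-to-noise across triplicate slides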
# [11] = optical density shifts of acrAB sulA E. coli – strain DRC41, OD650, 48 h, E. coli filamentation inducer project, primary screen (AID 1152); conditions: higher = more signal, called active from +8 up or from −8 down;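 note: E. coli MC1000 strain DRC41 lacking acrAB efflux pump and sulA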
# [12] = probe aLefty1 binding on compound microarray – biochemical, small-molecule microarray, 635/667 nm fluorescence, primary screen (AID 1153); conditions: higher = more signal;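 note: score merges spot fluorescence with signal-to-noise ratio from the scanned slide images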
# [13] = plasmodial surface anion channel blockers, osmotic lysis – cell-based, P. falciparum Indochina, OD700, 1 h, primary screen (AID 1154); conditions: P. falciparum Indochina infected RBC osmotic lysis, higher = more signal, called active from +8 up or from −8 down
# [14] = plasmodial surface anion channel blockers, osmotic lysis – cell-based, P. falciparum Indochina, OD700, 2 h, primary screen (AID 1155);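 note: lysis reports solute entry through the parasite surface anion channel PSAC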; conditions: P. falciparum Indochina infected erythrocytes, higher = more signal, called active from +8 up or from −8 down
# [15] = changes in parasitized red cell lysis, either direction – P. falciparum Indochina, OD700, 3 h, PSAC antagonist project, primary screen (AID 1156); conditions: P. falciparum-infected erythrocytes, osmotic lysis, higher = more signal, called active from +8 up or from −8 down
# [16] = plasmodial surface anion channel blockers, osmotic lysis – cell-based, P. falciparum Indochina, OD700, 18 h, primary screen (AID 1157); conditions: P. falciparum Indochina infected erythrocytes, osmotic lysis OD700, 18 h; higher = more signal, called active from +8 up or from −8 down
# [17] = S6 kinase pathway phospho-S6 level changes – cell-based, A549, cytoblot, luminescence, serum-stimulated, primary screen (AID 1158); conditions: 5 h, higher = more signal;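 note: serum-stimulated A549 lung adenocarcinoma cells; signal is phosphorylated S6 detected by cytoblot immunostaining with HRP secondary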
# [18] = target: NADPH oxidase 2 (Homo sapiens) (UniProt P04839); assay: compounds shifting NOX2 Amplex Red fluorescence – cell-based, HEK293-NOX2, PMA-stimulated, NOX inhibitor project, primary screen (AID 1159); conditions: 45 min, higher = more signal, called active from +8 up or from −8 down; note: test concentration not given here
# [19] = target: NADPH oxidase 4 (Homo sapiens) (UniProt Q9NPH5); assay: compounds shifting NOX4 Amplex Red fluorescence – cell-based, HEK293-NOX4, tetracycline-induced, NOX inhibitor project, primary screen (AID 1160); conditions: HEK293-NOX4, Amplex Red H2O2 fluorescence, 45 min; higher = more signal, called active from +8 up or from −8 down
# [20] = target: NADPH oxidase 5 (Homo sapiens) (UniProt Q96PH1); assay: compounds shifting NOX5 Amplex Red fluorescence – cell-based, HEK293-NOX5, NOX inhibitor project, primary screen (AID 1161); conditions: HEK293-NOX5, ionomycin, 45 min, higher = more signal
# Sequence of NADPH oxidase 5 (Homo sapiens) (Q96PH1 whole entry, looked up): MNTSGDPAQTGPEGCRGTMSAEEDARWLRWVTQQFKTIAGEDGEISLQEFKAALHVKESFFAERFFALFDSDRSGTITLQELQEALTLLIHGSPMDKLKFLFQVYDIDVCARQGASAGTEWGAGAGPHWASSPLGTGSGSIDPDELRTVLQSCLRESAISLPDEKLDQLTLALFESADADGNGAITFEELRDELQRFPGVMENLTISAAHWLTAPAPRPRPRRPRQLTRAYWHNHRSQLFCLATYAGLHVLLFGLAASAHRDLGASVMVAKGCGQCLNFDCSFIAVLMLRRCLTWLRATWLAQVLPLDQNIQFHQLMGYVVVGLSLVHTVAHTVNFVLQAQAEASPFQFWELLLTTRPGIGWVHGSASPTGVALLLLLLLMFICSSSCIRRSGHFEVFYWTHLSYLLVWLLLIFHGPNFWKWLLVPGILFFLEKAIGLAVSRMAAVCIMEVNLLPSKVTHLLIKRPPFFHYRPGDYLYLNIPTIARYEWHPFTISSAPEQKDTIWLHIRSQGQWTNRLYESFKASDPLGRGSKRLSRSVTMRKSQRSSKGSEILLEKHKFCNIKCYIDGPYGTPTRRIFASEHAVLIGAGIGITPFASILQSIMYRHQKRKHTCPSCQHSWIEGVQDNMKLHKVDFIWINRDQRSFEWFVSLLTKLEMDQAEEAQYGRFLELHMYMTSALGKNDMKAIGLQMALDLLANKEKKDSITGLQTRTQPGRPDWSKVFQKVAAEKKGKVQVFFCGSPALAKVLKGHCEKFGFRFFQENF
# Sequence of NADPH oxidase 4 (Homo sapiens) (Q9NPH5 whole entry, looked up): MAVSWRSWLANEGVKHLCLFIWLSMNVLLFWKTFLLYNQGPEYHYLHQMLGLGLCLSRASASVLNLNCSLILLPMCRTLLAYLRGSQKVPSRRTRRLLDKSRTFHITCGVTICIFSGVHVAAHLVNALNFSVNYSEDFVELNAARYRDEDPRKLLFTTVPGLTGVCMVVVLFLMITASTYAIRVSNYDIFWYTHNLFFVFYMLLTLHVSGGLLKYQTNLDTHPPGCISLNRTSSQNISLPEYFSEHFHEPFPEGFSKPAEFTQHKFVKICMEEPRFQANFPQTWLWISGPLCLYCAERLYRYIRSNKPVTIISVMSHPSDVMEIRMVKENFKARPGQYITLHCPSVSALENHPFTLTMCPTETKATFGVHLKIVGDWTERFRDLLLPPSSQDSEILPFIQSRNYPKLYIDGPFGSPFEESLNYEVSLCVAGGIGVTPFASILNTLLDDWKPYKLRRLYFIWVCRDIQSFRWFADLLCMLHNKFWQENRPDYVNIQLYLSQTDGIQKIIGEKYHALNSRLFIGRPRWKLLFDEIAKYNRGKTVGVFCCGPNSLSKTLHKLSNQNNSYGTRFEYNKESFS
# Sequence of Streptavidin (Streptomyces avidinii) (P22629 whole entry, looked up): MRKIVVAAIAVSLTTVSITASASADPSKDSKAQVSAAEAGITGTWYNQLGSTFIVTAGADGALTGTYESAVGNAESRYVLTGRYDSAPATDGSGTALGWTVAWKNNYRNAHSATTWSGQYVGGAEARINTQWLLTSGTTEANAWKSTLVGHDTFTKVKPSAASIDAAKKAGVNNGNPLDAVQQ
# Sequence of NADPH oxidase 2 (Homo sapiens) (P04839 whole entry, looked up): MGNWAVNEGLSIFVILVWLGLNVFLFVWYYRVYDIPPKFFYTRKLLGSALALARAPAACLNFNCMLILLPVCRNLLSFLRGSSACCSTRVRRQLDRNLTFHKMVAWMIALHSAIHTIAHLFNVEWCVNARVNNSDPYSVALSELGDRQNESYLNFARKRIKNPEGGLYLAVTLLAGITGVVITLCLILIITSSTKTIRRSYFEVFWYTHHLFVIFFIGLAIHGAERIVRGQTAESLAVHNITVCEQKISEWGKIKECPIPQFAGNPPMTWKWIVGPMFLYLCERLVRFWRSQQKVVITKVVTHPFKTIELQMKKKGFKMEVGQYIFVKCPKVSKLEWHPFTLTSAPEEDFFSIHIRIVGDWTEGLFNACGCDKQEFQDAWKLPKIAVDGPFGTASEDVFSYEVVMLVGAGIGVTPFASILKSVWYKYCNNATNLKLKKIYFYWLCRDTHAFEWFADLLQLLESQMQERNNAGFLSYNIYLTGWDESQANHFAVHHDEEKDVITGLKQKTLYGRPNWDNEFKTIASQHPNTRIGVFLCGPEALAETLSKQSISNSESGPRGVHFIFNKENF
# Sequence of Torsin-1A (Homo sapiens) (O14656 whole entry, looked up): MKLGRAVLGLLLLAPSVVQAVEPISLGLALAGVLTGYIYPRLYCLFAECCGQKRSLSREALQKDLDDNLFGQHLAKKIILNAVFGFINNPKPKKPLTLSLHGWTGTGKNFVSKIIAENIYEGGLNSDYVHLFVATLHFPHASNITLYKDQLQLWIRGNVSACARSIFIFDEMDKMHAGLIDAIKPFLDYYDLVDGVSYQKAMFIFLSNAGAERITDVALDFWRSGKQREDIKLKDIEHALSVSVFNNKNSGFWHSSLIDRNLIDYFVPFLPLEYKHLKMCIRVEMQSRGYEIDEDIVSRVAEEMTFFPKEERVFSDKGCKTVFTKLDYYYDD
Structure (SMILES),composite z-score [1],z-score [2],z-score [3],z-score [4],z-score [5],composite z-score [6],composite z-score [7],composite z-score (Torsin-1A (Homo sapiens) [8]),composite z-score (Torsin-1A (Homo sapiens) [9]),composite z-score [10],z-score [11],composite z-score [12],z-score [13],z-score [14],z-score [15],z-score [16],z-score [17],z-score [18],z-score [19],z-score [20]
O=C1O[C@@H](c2ccccc2)[C@@H](c2ccccc2)N2[C@@H](c3ccc(O)cc3)[C@]3(C(=O)Nc4ccc(C#CC5=CCCCC5)cc43)[C@@H](C(=O)N3CCN(c4ncccn4)CC3)[C@H]12,0.326,-3.76 (inactive),-1.07 (inactive),-1.14 (inactive),-0.286 (inactive),0.448,0.0633,0.6,0.836,1.21,1.29 (inactive),0.257,0.445 (inactive),0.35 (inactive),-4.76 (inactive),0.614 (inactive),0.401,0.532 (inactive),0.278 (inactive),0.904
[N-]=[N+]=NCc1ccccc1C[C@@]1(C(=O)N2CCCCC2)N=C(c2ccc(OCCCO)cc2)O[C@@H]1c1ccccc1N=[N+]=[N-],-0.269,-3.28 (inactive),1.48 (inactive),0.596 (inactive),-1.16 (inactive),0.75,-0.209,0.704,0.826,0.0369,0.842 (inactive),-0.126,31.2 (active),30.4 (active),2.6 (inactive),3.27 (inactive),-0.0417,1.2 (inactive),-0.0332 (inactive),-1.27
C[C@H]1C2=C3C(CC[C@H]4C(OCc5ccc(F)cc5C(F)(F)F)OC[C@](C)([C@@H]34)N(C(=O)OC(C)(C)C)C2)C2COC(=O)OCC21 (stereo not given in full),0.163,-1.13 (inactive),-0.318 (inactive),0.201 (inactive),0.796 (inactive),1.29,0.0992,0.639,0.988,-0.789,-2.42 (inactive),0.739,2.68 (inactive),0.368 (inactive),1.19 (inactive),1.11 (inactive),-0.139,-0.0545 (inactive),-2.17 (inactive),-1.09
CCOC(=O)C[C@H]1[C@H](OC(=O)Cc2ccc3c(c2)OCO3)[C@@H](NC(=O)C2CCCCC2)c2cc(OCCCO)ccc2N1C(=O)c1ccc2ccccc2n1,0.305,-3.34 (inactive),-0.273 (inactive),6.45 (inactive),0.871 (inactive),0.658,-0.0361,0.392,0.172,1.39,0.699 (inactive),-0.106,1.88 (inactive),-0.954 (inactive),-0.13 (inactive),-2.2 (inactive),1.17,-1.86 (inactive),0.214 (inactive),-2.62
CC=CC(O)C1C=CC2C(=O)N(C)C(=O)C2N1N1CCCCC1 (stereo not given),0.251,0.173 (inactive),-0.0466 (inactive),1.79 (inactive),0.319 (inactive),0.988,-0.15,0.74,0.71,0.441,-1.81 (inactive),-0.0359,0.974 (inactive),1.18 (inactive),-0.343 (inactive),0.801 (inactive),-1.01,-0.605 (inactive),-0.473 (inactive),-1.96
O=C1OCC=C[C@H]2OC34C=CCN(c5ccc(Cl)cc5)C(=O)[C@H]3N(CCCCCO)C(=O)[C@@H]4[C@@H]12 (stereo not given in full),-0.391,-0.116 (inactive),1.73 (inactive),0.183 (inactive),0.168 (inactive),-1.18,-0.128,0.172,2.22,-0.695,0.553 (inactive),0.0927,2.47 (inactive),0.622 (inactive),0.871 (inactive),0.502 (inactive),-0.646,1.95 (inactive),0.525 (inactive),2.87
O=C1O[C@H](c2ccccc2)[C@H](c2ccccc2)N2[C@H]1[C@@H](C(=O)O)[C@]1(C(=O)Nc3ccccc31)[C@H]2c1ccc(O)cc1,0.251,0.0915 (inactive),-0.0265 (inactive),-0.0566 (inactive),-0.763 (inactive),-0.516,-0.0418,0.109,1.45,-0.429,-0.611 (inactive),-0.0501,1.26 (inactive),0.789 (inactive),-0.236 (inactive),0.678 (inactive),0.374,-0.295 (inactive),-0.697 (inactive),1.31
Cc1c(NC(=O)/C(C#N)=C/C=C/c2ccc(N(C)C)cc2)c(=O)n(-c2ccccc2)n1C,0.48,-0.853 (inactive),2.09 (inactive),0.595 (inactive),-1.4 (inactive),0.96,0.264,0.314,0.288,0.259,0.504 (inactive),0.628,16.3 (active),2.8 (inactive),-0.164 (inactive),0.89 (inactive),-0.466,-2.41 (inactive),-1.51 (inactive),-0.807
COc1ccc([Si](C)(C)[C@H]2[C@H](CCn3cc([C@H](O)c4ccccc4)nn3)O[C@@]3(C(=O)N(Cc4ccc(N5CCC5=O)cc4)c4ccccc43)[C@@H]2C)cc1,0.826,-3.89 (inactive),0.572 (inactive),0.31 (inactive),-1.05 (inactive),-0.503,-0.128,0.441,0.489,1.83,0.503 (inactive),0.0341,30.5 (active),27.1 (active),1.25 (inactive),2.07 (inactive),0.436,0.923 (inactive),1.6 (inactive),2.22
NC(=O)NCC#Cc1ccc2c(c1)[C@]1(C(=O)N2)[C@H](C(=O)Nc2nc3ccccc3s2)[C@H]2C(=O)O[C@H](c3ccccc3)[C@H](c3ccccc3)N2[C@@H]1c1ccc(O)cc1,0.236,0.0524 (inactive),0.688 (inactive),-1.15 (inactive),-1.58 (inactive),2.27,0.806,0.171,-0.216,0.922,0.996 (inactive),0.315,2.92 (inactive),2.35 (inactive),0.962 (inactive),1.19 (inactive),-0.0609,-0.23 (inactive),-1.27 (inactive),0.16
COc1ccc(C(O)C2C=CC3C(=O)N(c4ccccc4)C(=O)C3N2Nc2ccccc2)cc1OCc1ccccc1 (stereo not given),0.302,0.197 (inactive),-1.12 (inactive),0.0535 (inactive),0.414 (inactive),0.887,0.185,0.867,0.887,0.81,-1.1 (inactive),0.0924,3.82 (inactive),1.49 (inactive),0.421 (inactive),1.1 (inactive),-1.39,-1.19 (inactive),-3.65 (inactive),-2.48
COCCOC(=O)N1C(=O)[C@@]2(c3cc(C#CC4(O)CCCCCC4)ccc31)[C@H](C(N)=O)[C@H]1C(=O)O[C@H](c3ccccc3)[C@H](c3ccccc3)N1[C@@H]2c1ccc(O)cc1,0.179,-1.02 (inactive),0.00701 (inactive),2.25 (inactive),3.59 (inactive),0.184,-0.0645,-0.0243,0.0342,0.778,-0.342 (inactive),-0.0186,1.7 (inactive),-0.269 (inactive),2.21 (inactive),-0.125 (inactive),-0.0551,0.649 (inactive),0.547 (inactive),0.85
O=C1O[C@@H](c2ccccc2)[C@@H](c2ccccc2)N2[C@@H](c3ccccc3OCCO)[C@]3(C(=O)Nc4ccccc43)[C@@H](C(=O)NC[C@H](O)c3ccccc3)[C@H]12,-0.123,-6.2 (inactive),-0.668 (inactive),0.209 (inactive),4.03 (inactive),-0.625,-0.149,0.604,0.297,0.0935,-0.275 (inactive),0.0112,5.03 (inactive),2.2 (inactive),-0.526 (inactive),1.87 (inactive),-0.589,1.43 (inactive),0.303 (inactive),1.56
COc1c(C)cc(-c2cc3c(c(-c4ccccc4)n2)[Si](C(C)C)(C(C)C)OC3)cc1C,0.0775,0.109 (inactive),-0.661 (inactive),-0.491 (inactive),-0.478 (inactive),0.657,-0.0313,0.124,-0.402,0.513,0.118 (inactive),-0.0287,1.54 (inactive),0.494 (inactive),0.392 (inactive),0.506 (inactive),0.768,0.956 (inactive),0.103 (inactive),0.829
CCCc1cccc(=O)o1,0.0303,-1.62 (inactive),-0.848 (inactive),-0.574 (inactive),0.646 (inactive),0.216,-0.128,1.08,0.5,0.542,-0.228 (inactive),0.042,0.342 (inactive),-0.831 (inactive),-0.832 (inactive),-1.23 (inactive),0.274,0.685 (inactive),-0.173 (inactive),0.173
